The source of these data is PubChem BioAssay.

The source made the active and inactive calls. Unless noted, the rule behind the calls is not given here.

Test [1] can be described thus: compound effects on lung adenocarcinoma cell viability – A549, calcein-AM fluorescence, 48 h, basal, profiling panel (AID 1162). Note: test concentration not given here. Conditions: higher = more signal.
The nature of test [2]: compound effects on differentiated 3T3-L1 adipocyte viability – cell-based, 3T3-L1 adipocytes, calcein-AM fluorescence, 48 h, basal, profiling panel (AID 1163). Note: test concentration not given here. As to conditions: 3T3-L1 adipocytes viability, higher = more signal.
The nature of test [3]: compound effects on hepatocellular carcinoma cell viability – HepG2, calcein-AM fluorescence, 48 h, basal, profiling panel (AID 1164). Note: test concentration not given here. Conditions: higher = more signal.
Test [4] in a line: compound effects on multiple myeloma cell viability – MM1S, calcein-AM fluorescence, 48 h, basal, profiling panel (AID 1165). Note: test concentration not given here. Conditions: higher = more signal.
Test [5] can be described thus: calcein-AM signal in unstimulated myeloma cells – cell-based, calcein-AM fluorescence, 48 h, PK04 Diversity Set, profiling panel (AID 1166).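 Note: cells grown under basal conditions without added stimulus; test concentration not given here.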 As to conditions: RPMI8226 myeloma viability, higher = more signal.
The nature of test [6]: JC-1 mitochondrial signal, unstimulated HepG2 cells – cell-based, JC-1 fluorescence, 24 h, 100 nL compound, profiling panel (AID 1167). Note: test concentration not given here. Conditions: HepG2 mitochondrial potential, higher = more signal.
Test [7] is described as follows: JC-1 mitochondrial signal, unstimulated adipocytes – cell-based, JC-1 fluorescence, 3T3-L1 adipocytes, 24 h, 100 nL compound, profiling panel (AID 1168). Note: test concentration not given here. Conditions: JC-1 mitochondrial fluorescence, higher = more signal, called active from +8 up or from −8 down.
Test [8] is described as follows: JC-1 mitochondrial signal, unstimulated myeloma cells – cell-based, JC-1 fluorescence, RPMI8226, 24 h, 100 nL compound, profiling panel (AID 1169). Note: test concentration not given here. As to conditions: JC-1 mitochondrial potential fluorescence, higher = more signal.
Test [9] can be described thus: JC-1 mitochondrial signal, unstimulated MM1S myeloma – cell-based, JC-1 fluorescence, 24 h, 100 nL compound, profiling panel (AID 1170). Note: test concentration not given here. Conditions: MM1S mitochondrial potential, higher = more signal.
A short description of test [10]: resazurin metabolic signal in A549 cells – cell-based, resazurin fluorescence, 24 h, PK04 Diversity Set, profiling panel (AID 1171). Note: test concentration not given here. Conditions: A549 viability, higher = more signal, called active from +8 up or from −8 down.
Test [11] can be described thus: resazurin metabolic signal in HepG2 cells – cell-based, resazurin fluorescence, 24 h, PK04 Diversity Set, profiling panel (AID 1172). Note: test concentration not given here. Conditions: HepG2 viability, higher = more signal. (In general: Resazurin is reduced to fluorescent resorufin, in cell work by metabolically active cells.)
The nature of test [12]: budding yeast growth changes without added modifier – OD600, strain BY4716, 24 h, basal condition, primary screen (AID 1173). As to conditions: S. cerevisiae BY4716 growth, OD600, 24 h; higher = more signal, called active from +8 up or from −8 down.
Test [13] can be described thus: viability profiling in MM1S myeloma cells – cell-based, resazurin fluorescence, basal, 24 h, PK04 Diversity Set, profiling panel (AID 1174). Note: test concentration not given here. Conditions: higher = more signal, called active from +8 up or from −8 down.
Test [14] concerns the target Dihydroorotate dehydrogenase (quinone), mitochondrial (Plasmodium falciparum (isolate 3D7)) (UniProt Q08210). Kind of test: inhibition of P. falciparum DHODH – biochemical, C-terminal His tag, absorbance 600 nm, primary screen (AID 1175).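 Note: recombinant parasite enzyme with a five histidine tag at its C terminus; test concentration not given here.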 As to conditions: PfDHODH enzyme, DCIP absorbance 600 nm; higher = more signal, called active from +8 up or from −8 down.
Test [15] can be described thus: inhibition of PAO1 biofilm formation – strain PAO1, LB-PBS medium, absorbance 600 nm, primary screen (AID 1176). Note: test concentration not given here. As to conditions: P. aeruginosa PAO1 growth/biofilm, A600, 12 h; higher = more signal.
Test [16] in a line: growth modulation of vineyard yeast isolate – strain RM11-1a, OD600, basal, 24 h, primary screen (AID 1177).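 Note: cultures grown under basal conditions with no added stressor; test concentration not given here.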 Conditions: S. cerevisiae RM11-1a growth, OD600, 24 h; higher = more signal, called active from +8 up or from −8 down.
The nature of test [17]: growth of efflux-deficient E. coli DRC39 – strain DRC39, OD650, 24 h, E. coli filamentation inducers, primary screen (AID 1178).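 Note: growth measured as culture turbidity by optical density at 650 nm; test concentration not given here.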 As to conditions: E. coli DRC39 acrAB, higher = more signal, called active from +8 up or from −8 down.
A short description of test [18]: growth of efflux-deficient E. coli DRC39 – strain DRC39, OD650, 48 h, E. coli filamentation inducers, primary screen (AID 1179).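 Note: screen aims at cell division blockers that make cells filament.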 Conditions: E. coli DRC39 delta-acrAB growth, higher = more signal, called active from +8 up or from −8 down.
The nature of test [19]: viability profiling in RPMI8226 myeloma cells – cell-based, resazurin fluorescence, basal, 24 h, PK04 Diversity Set, profiling panel (AID 1180).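 Note: RPMI8826 multiple myeloma cell line at 5000 cells per well; test concentration not given here.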 Conditions: higher = more signal.
In test [20] the target is E3 ubiquitin-protein ligase XIAP (Homo sapiens) (UniProt P98170). Kind of test: small molecules binding XIAP protein – biophysical, small-molecule microarray, fluorescence 635 nm, primary screen (AID 1181).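 Note: score merges 667 nm emission and signal to noise over triplicate slides.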 Conditions: higher = more signal.
E3 ubiquitin-protein ligase XIAP (Homo sapiens), sequence (P98170 whole entry, looked up): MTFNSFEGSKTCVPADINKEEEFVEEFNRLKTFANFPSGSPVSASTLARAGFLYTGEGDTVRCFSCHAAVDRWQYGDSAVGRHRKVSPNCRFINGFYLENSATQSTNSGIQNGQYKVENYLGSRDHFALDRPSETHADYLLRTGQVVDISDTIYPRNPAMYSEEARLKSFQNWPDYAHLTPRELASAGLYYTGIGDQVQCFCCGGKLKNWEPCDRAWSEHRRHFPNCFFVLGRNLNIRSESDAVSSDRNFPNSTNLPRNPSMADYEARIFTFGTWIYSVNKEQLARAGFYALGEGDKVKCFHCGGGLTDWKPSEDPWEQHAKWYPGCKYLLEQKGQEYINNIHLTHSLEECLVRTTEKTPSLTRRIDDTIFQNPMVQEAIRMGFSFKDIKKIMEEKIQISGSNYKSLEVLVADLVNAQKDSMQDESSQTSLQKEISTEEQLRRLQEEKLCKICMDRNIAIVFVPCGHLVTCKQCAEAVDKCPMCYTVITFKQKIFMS

Dihydroorotate dehydrogenase (quinone), mitochondrial (Plasmodium falciparum (isolate 3D7)), sequence (Q08210 whole entry, looked up): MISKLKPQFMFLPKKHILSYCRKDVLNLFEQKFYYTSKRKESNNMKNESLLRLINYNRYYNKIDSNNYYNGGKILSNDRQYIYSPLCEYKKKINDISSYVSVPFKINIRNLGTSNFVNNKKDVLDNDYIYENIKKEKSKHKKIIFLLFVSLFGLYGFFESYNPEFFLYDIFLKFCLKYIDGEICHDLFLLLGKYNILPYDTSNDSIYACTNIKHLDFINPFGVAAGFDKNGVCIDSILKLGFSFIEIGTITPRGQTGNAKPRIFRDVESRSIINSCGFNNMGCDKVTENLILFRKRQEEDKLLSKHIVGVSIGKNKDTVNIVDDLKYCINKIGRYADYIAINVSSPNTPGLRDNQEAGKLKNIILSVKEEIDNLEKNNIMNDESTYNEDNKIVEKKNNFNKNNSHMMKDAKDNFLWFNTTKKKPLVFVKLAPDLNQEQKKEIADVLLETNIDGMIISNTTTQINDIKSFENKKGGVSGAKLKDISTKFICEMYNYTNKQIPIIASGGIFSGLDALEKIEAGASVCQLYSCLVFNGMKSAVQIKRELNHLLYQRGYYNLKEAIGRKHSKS

As for `O=C1C2C=CC(C(O)c3cccc4ccccc34)N(Nc3ccccc3F)C2C(=O)N1c1ccccc1` (stereo not given), the z-score in test [1] was -1.05; in test [2], -1.47; in [3], -0.231; in test [4], 0.121; in test [5] it was -0.345; in [6], -1.86. Moreover, the z-score in test [7] is -0.794 (inactive); in test [8], 0.355; in [9] it was -1.68; in test [10], -0.232 (inactive); in test [11], 0.0332; in test [12], -0.103 (inactive). Further, the z-score in [13] was -0.186 (inactive); in test [15] it was 1.11 (inactive); in [16] it was 0.0054 (inactive); in test [17], -0.844 (inactive); in test [18], -0.204 (inactive); in test [19], 0.0889. Besides, the composite z-score in test [14] was -0.629 (inactive); in test [20], 0.321.
With `O=C1C[C@@](C(=O)NCCN2CCOCC2)(c2ccc([N+](=O)[O-])cc2)[C@@H](c2ccc(CO)cc2I)N1CC12CC3CC(CC(C3)C1)C2`, the z-score is -4.03 in test [1]; 0.546 in [2]; -5.11 in [3]; -3.86 in [4]; -4.39 in test [5]; -2.72 in test [6]. For the same compound, the z-score in test [7] is 0.981 (inactive); in test [8] it was -0.93; in [9] it was -2.17; in test [10], -4.83 (inactive); in [11], -5.11; in test [12], -12.9 (active). The z-score is -6.88 (inactive) in [13]; 0.941 (inactive) in test [15]; -21.4 (active) in [16]; -0.272 (inactive) in test [17]; -0.305 (inactive) in test [18]; -5.62 in test [19]. Besides, the composite z-score was -0.227 (inactive) in test [14] and -0.0095 in test [20].
Consider `CCS[C@H]1[C@@H](C(=O)O)[C@H](c2ccc(C)cc2)N(S(=O)(=O)c2ccc(C)cc2)[C@@H]1CC`, for which the z-score was -0.408 in [1]; -0.507 in test [2]; 1.36 in [3]; 0.412 in test [4]; 0.458 in test [5]; 0.922 in test [6]. For the same compound, the z-score in test [7] was 0.337 (inactive); in test [8], 0.551; in test [9], -1.88; in test [10], -0.545 (inactive); in test [11], 0; in test [12] it was 0.788 (inactive). Further, the z-score is -0.751 (inactive) in [13]; 0.257 (inactive) in [15]; -0.0137 (inactive) in test [16]; -0.419 (inactive) in test [17]; 0.843 (inactive) in test [18]; -0.702 in [19]. Further, the composite z-score was -1.03 (inactive) in [14] and -0.167 in [20].
For `CCOC(=O)[C@H]1C/C=C/C[C@H](C(=O)OCC)C(=O)O[C@H]2[C@@H](OC)O[C@H](CO)[C@@H](OC(=O)c3c(OC)cccc3OC)[C@@H]2OC1=O`, the z-score in [1] is -4.24; in [2], 0.125; in [3], -4.96; in test [4], -3.3; in [5], -4.09; in test [6] it was -3.48. Moreover, the z-score is 0.154 (inactive) in test [7]; -0.999 in test [8]; -1.96 in [9]; -4.38 (inactive) in [10]; -3.51 in test [11]; -0.964 (inactive) in test [12]. Also, the z-score in test [13] is -3.73 (inactive); in test [15] it was 0.498 (inactive); in test [16], 0.996 (inactive); in [17], 0.0332 (inactive); in test [18] it was 0.328 (inactive); in [19], -3.51. In addition, the results for the composite z-score in test [14] and in [20] were -0.232 (inactive) and -0.102, respectively.
With `COc1ccc(/C=C/C=O)cc1`, the z-score was 0.637 in test [1]; -0.243 in test [2]; 0.0562 in test [3]; 0.418 in test [4]; -1.22 in test [5]; 0.555 in test [6]. For the same compound, the z-score in test [7] is 0.754 (inactive); in [8], -0.464; in [9], -0.0737; in test [10] it was -0.925 (inactive); in [11], -0.316; in test [12], -3.59 (inactive). Further, the z-score is -0.998 (inactive) in [13]; 0.0061 (inactive) in test [15]; 0.313 (inactive) in test [16]; 0.154 (inactive) in test [17]; 0.0154 (inactive) in test [18]; -0.495 in [19]. Further, the composite z-score in test [14] is -0.291 (inactive); in [20], 0.128.
